Source: PubChem
CCHF vOTU inh – CCHFV vOTU protease inhibition; AID 651958; Pep-AMC fluorescence; inhibition, % at 11.5 µM; 370,000 tested, 0.55% active; note: 0% = vehicle wells with enzyme and 100% = no enzyme wells
BH1578 lux ind – inducers of Vibrio cholerae quorum light production without autoinducers | V. cholerae BH1578 lux reporter, luminescence, 6 h | activation, % at 18.7 µM | 350,000 tested, 0.16% active | AID 588436; in the data active = activation mostly above about 9.7%, no sharp cut-off
GDH-TPI counter – GDH-TPI coupled enzyme inhibition counter-screen. 360,000 tested, 1.2% active. AID 588335. inhibition, % at 4.8 µM. GDH-TPI coupled enzyme counterscreen, NADH absorbance;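 note: 0% = DMSO wells and 100% = wells lacking the enzyme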
FBA Mtb inh – inhibits M. tuberculosis FBA enzyme | AID 588726 | purified M. tuberculosis FBA, fluorescence read-out | 360,000 tested, 2.3% active | P9WQA3 | inhibition, % at 1 µM; in the data active = inhibition above about 27%;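 note: 0% = vehicle and 100% = reference inhibitor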
Target sequence (P9WQA3 whole entry, looked up): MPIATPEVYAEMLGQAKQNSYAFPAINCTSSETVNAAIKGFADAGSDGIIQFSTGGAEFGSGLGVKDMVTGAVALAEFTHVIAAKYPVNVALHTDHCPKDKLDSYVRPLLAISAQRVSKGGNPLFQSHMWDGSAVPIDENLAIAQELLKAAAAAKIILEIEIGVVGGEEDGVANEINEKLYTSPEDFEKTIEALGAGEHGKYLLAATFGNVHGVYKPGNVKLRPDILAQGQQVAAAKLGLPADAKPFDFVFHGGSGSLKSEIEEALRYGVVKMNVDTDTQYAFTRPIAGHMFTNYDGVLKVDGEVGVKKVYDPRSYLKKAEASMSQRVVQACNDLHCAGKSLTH
Numbers without * were called inactive; i = inactive; · = not tested or not shown; + = active, no number. The list is not random: actives were taken first. Their share in the collection is about 3.9%. Cut-off read from the data, not from the text of the source, unless noted: active = inhibition above about 30%; inactive = the rest.

SMILES	CCHF vOTU inh	BH1578 lux ind	GDH-TPI counter	FBA Mtb inh
COc1ccc(/C=N/NC(=O)c2ccncc2)cc1CSc1nc2ccccc2s1	0	0	31*	2
C=CCNC(=O)c1c(-c2c(F)cccc2Cl)noc1C	·	2	6	-5
O=S(=O)(Nc1ncccn1)c1ccc(Nc2ncnc3ccccc23)cc1	0	i	49*	-1
Cc1ccc(/C=C2/SC(=S)N(c3ccc(S(=O)(=O)Nc4nccs4)cc3)C2=O)cc1	14	-4	39*	2
O=[N+]([O-])CC(=Nc1ccc(Cl)cc1)N/N=C\c1oc(O)c2ccccc12	33*	0	4	1
Cc1ccc(NC(=O)CN(C)C(=O)CSc2nc3ccccc3c(=O)n2CCO)cc1	-5	i	3	1
O=C(c1cc(-c2cccnc2)nc2ccc(Br)cc12)N1CCN(c2ncccn2)CC1	3	0	12	5
CCOC(=O)CCCC(=O)N1CCOCCOCCN(C(=O)CCCC(=O)OCC)CCOCCOCC1	-2	-1	0	1
CC1CCN(CCCNC(=O)c2ccc(CS(=O)(=O)Cc3ccc(Cl)cc3)o2)CC1	12	0	6	-1
Cc1cc(F)ccc1C(O)c1ncc(-c2ccc3ccccc3c2)[nH]1 (stereo not drawn)	-3	-1	12	17
COc1cc(/C=N/NC(=S)Nc2cccc(S(=O)(=O)N(C)C)c2)ccc1O	-1	0	45*	1
Cc1ccc(Cn2ccc(-c3cnc(-c4ccccc4)s3)n2)cc1	-15	-3	26	52*
CC1CCCCN1CCNC(=O)c1cc2c(-c3ccccc3F)nn(C)c2s1 (stereo not drawn)	-11	0	8	22
CCOc1cc(S(=O)(=O)NCCc2cccc(C)c2)c(OCC)cc1-n1cnnn1	6	i	-1	40*
CC(C)OC(=O)C1C2C=CC3(CN(C(C)c4ccc(Br)cc4)C(=O)C13)O2 (stereo not drawn)	3	1	0	3
O=[N+]([O-])c1ccccc1/C=N/n1c(C2CCCCC2)n[nH]c1=S	-11	0	6	-3
Nc1cc(N)cc(-c2nc3ccccc3[nH]2)c1	10	0	18	6
COc1ccc2cc(C(N)=O)/c(=N\NC(=O)c3ccccc3)oc2c1	-54	1	9	112*
CCCCN(CC)CCCNC(=O)c1cc2cc3ccc(OC)cc3nc2o1	-256	-1	36*	+
Cc1ccc(S(=O)(=O)N(C)c2ccccc2C(=O)Nc2c(F)cccc2F)cc1	8	2	1	0
CCC(=O)Nc1cccc(-c2cn3ccccc3n2)c1	-14	0	3	27
CC(=O)c1ccc(OC(=O)Oc2ccc(C(C)=O)cc2)cc1	10	-1	32*	1
CCCOC(=O)c1ccc(-c2ccc(C=O)o2)cc1	15	0	36*	5
CCn1c(Cc2ccccc2)nnc1SCC(=O)Nc1ccc(S(N)(=O)=O)cc1	-12	-1	-4	1
Cc1cc(C)nc(Nc2ccc(N3CCOCC3)cc2)n1	6	0	7	5
SMILES	CCHF vOTU inh	BH1578 lux ind	GDH-TPI counter	FBA Mtb inh
O=C(NCc1ccccc1)C(c1ccccn1)N(C(=O)c1csnn1)c1ccccc1F (stereo not drawn)	3	0	-8	1
CN(C)S(=O)(=O)c1ccc2oc(SCC(=O)NCC(F)(F)F)nc2c1	-6	i	6	-1
Cc1c(CC(=O)N2CCN(C(=O)C3COc4ccccc4O3)CC2)c(=O)oc2cc(O)c(Cl)cc12 (stereo not drawn)	-385	i	25	·
COc1cccc(COC(=O)c2nn(-c3ccccc3)nc2N)c1	-8	-7	4	-2
COCCCn1c(=NC(=O)c2ccccc2)c(C#N)cc2c(=O)n3cccc(C)c3nc21	-113	2	-6	174*
Cc1c(-c2ccccc2)c(=O)oc2cc(O)ccc12	-362	-4	11	+
O=C(N/N=C/c1ccc(-c2cccc(C(F)(F)F)c2)o1)c1cccc(F)c1	-5	0	44*	3
OC1C2CCC(C2)C1CN1CCOCC1 (stereo not drawn)	-1	-2	4	-2
CCOc1cc(/C=N\NC(=O)c2c(C)nc3ccccn23)ccc1O	-2	i	48*	-1
CCCCCC(=O)c1ccc(O)cc1O	8	0	23	1
CC1(C)CC(=O)c2cc(OCC(=O)N3CCN(Cc4ccccc4)CC3)ccc2O1	-14	i	4	7
Cn1ccc2c(-c3ccc(C(=O)O)cc3)cc3c(c21)C1CCC3C1 (stereo not drawn)	-22	·	·	+
Cc1ccccc1N/N=C/c1ccc(C#N)cc1	-8	60*	3	0
CCOCCCn1c(=NC(C)=O)c(C#N)cc2c(=O)n3ccccc3nc21	-334	-1	24	+
C=CCNc1ncnc2c1ncn2[C@H]1CN(Cc2cc(OC)c(OC)c(OC)c2)C[C@@H](CO)O1	6	-1	-1	-1
Cc1[nH]ccc2c1[nH]c1cc(=O)ccc12	-180	-1	7	167*
COc1ccc(NC(=O)c2cc3c(-c4ccc(OC)c(OC)c4)nn(C)c3s2)cc1OC	-10	0	38*	2
COc1ccc(OC)c(NC(=S)NCc2cccnc2)c1	6	i	7	2
COc1ccc(-c2cc(=O)c3c(O)cc(OC4OC(COC5OC(C)C(O)C(O)C5O)C(O)C(O)C4O)cc3o2)cc1O (stereo not drawn)	0	0	42*	3
O=C(NCc1cccnc1)c1ccc(=O)oc1	25	·	43*	-1
CC(OC(=O)CCc1cc(C(C)(C)C)c(O)c(C(C)(C)C)c1)C(=O)NC1CC1 (stereo not drawn)	-3	0	5	4
NS(=O)(=O)c1ccc(-c2ccc(/C=C3\NC(=S)NC3=O)o2)cc1	27	i	6	-20
COC(=O)c1nc2nc(-c3cccs3)cc(C(F)(F)F)n2n1	-129	i	18	+
Cc1c(C)c2ccc(OCC(=O)N3CC[C@@]4(O)CCCC[C@H]4C3)cc2oc1=O	-33	-1	9	87*
COc1ccc(C2=NS(=O)(=O)N(C)C(C(=O)N3CCC(C)CC3)=C2)cc1	6	0	31*	0
SMILES	CCHF vOTU inh	BH1578 lux ind	GDH-TPI counter	FBA Mtb inh
COCCNC(=O)C1CCCN(S(=O)(=O)c2c(C)noc2/C=C/c2cccs2)C1 (stereo not drawn)	6	0	22	3
Cc1nc2c(c3c1[nH]c1ccccc13)C(O)CC(C)(C)C2 (stereo not drawn)	-184	i	7	120*
C#CCOc1c(/C=C\c2nc(O)c([N+](=O)[O-])c(=O)[nH]2)cc(Br)cc1OC	10	0	49*	-4
Cc1cc(/C=C(/C#N)C(=O)O)c(C)n1-c1cccc2ccccc12	7	i	41*	6
COc1ccc(NC(=O)CSc2ncccn2)cc1S(=O)(=O)N1CCCCC1	12	-1	8	4
CCCCNC(=O)C1(C)CCN1C(=O)c1ccc(F)cc1Cl (stereo not drawn)	-1	i	-9	-3
COc1nc(NCCc2ccc(OC)c(OC)c2)nc(OC)n1	5	i	9	0
COCc1cc(=O)[nH]c(/N=C(\N)Nc2ccc(C)cc2C)n1	7	-1	3	5
CCOC(=O)c1ccc(NC(=O)/C=C/c2cccs2)cc1	23	0	32*	-1
